Reference: the supplement of paper PMC11417369
Whole data set: some 25,000 sequences, median “ln(normalized median fluorescence intensity)” near 6.7, cut for the highest 2% near 10. The full list was thinned out, with the highest values kept by preference.

These sequences were tested on PfHDP1 homeodomain (GST-tagged) (assay: gcPBM binding intensity (ln(normalized median fluorescence intensity)); higher = stronger DNA binding).
Outline: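 Each value is the highest Masliner-normalised natural-log median intensity across replicate spots of either orientation of a probe. The probes were primer-extended double-stranded 36-bp intergenic genomic sequences on an Agilent 4 × 180k array, alongside negative controls, exposed for 1 h to GST-tagged P. falciparum DNA-binding domains expressed in E. coli. Bound protein was picked up with Alexa488 anti-GST antibody and scanned at 488 nm.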

| Sequence | gcPBM binding intensity (ln) |
| --- | --- |
| AAAAATAAAGGGTGTGCACACAAAAATATATATATA [CACACA_site1727] | 10.7 |
| ATGGACTTTTATAGTTGTACATACTATGAGAACTTT [XGTACX_site2800] | 7.08 |
| TTTTTATTGCAATACTTATATTTTTTTATGATTAAA [TGCATGCA_negctrl_site147] | 10.1 |
| ATATGTATTTATATATGTTTGATTTTTTTTTTTTTT [TGCATGCA_negctrl_site506] | 6.23 |
| GTGCAAAATATTTTTACACACAAATTTTTACAACAG [CACACA_site3357] | 8.07 |
| AATATAATATAATGCACACATAAACAAAAAAAAAAT [CACACA_site1304] | 10.5 |
| TTCCTTTGTCCTAACTGTACTCAAATTTATTAGTGG [XGTACX_site226] | 7.04 |
| TATATTTTAATTTGAAGTACTAATATTTATTTATAT [XGTACX_site7458] | 6.14 |
| TAATAATATATTTGTAGTACACAATTTTTTATAACT [XGTACX_site3951] | 6.34 |
| TATAAATAAAAATATACACACTGTATTATTGTAATA [CACACA_site7721] | 6.24 |
| TTTATAAAATTTATTGCACACAATTATTTTATAATT [CACACA_site2489] | 9.98 |
| TTCATATTATAGTGCACACAAAAATATATATATGGT [CACACA_site2855] | 10.4 |
| TTACAAGTAAAAGGTACACACATTATAAATACAAAT [CACACA_site4752] | 6.93 |
| TATTCATATTTAAAGGTGCAATATTTATTTTGTACA | 9.16 |
| AATTTAATATAATGCACACATAAAAAAAAAATCAAA [CACACA_site1] | 9.95 |
| TTATATTTATAAAATTGTATACCCCTTCTAACTTTC [CACACA_negctrl_site250] | 6.7 |
| TTTTTTTCTCTCTCTACACACAAGGTTTAATTTAAA [CACACA_site1690] | 6.81 |
| TATAAAAATATATATATATATATATATATATATATA [TGCATGCA_negctrl_site541] | 9.32 |
| TATATATATATATATATATATATGTATGTGCATTTA [TGCATGCA_negctrl_site53] | 11.2 |
| CAAAAAAATGTGAAGGCATGCAAATATGTAAAATAA [TGCATGCA_site921] | 7.26 |
| TCATATATCCTTATCACACATATAATAAATTCCCTT [CACACA_site4457] | 6.59 |

| Sequence | gcPBM binding intensity (ln) |
| --- | --- |
| TGTAAATTATAACGTGCACACATATTTAAAATGAAA [CACACA_site8915] | 9.88 |
| TACAACAATTTTTGCACACACCAAAACATAAAATAA [CACACA_site4964] | 10.3 |
| ACATTAAAAAATTGTTTGCACTATATAAAATATTAA [GTGCAC_site9728] | 8.82 |
| ATATATATATAATAAGTGCAAAAAAAAGAAAAAAAT | 9.3 |
| TATGTATATATTTGTGCACACCAAAGTTTGATTTTA [CACACA_site1861] | 11.4 |
| ATAAAATATAGGTATGCACACACATATACTTCTGTG [CACACA_site8398] | 8.84 |
| AGCCATATCTTTTTTGCACACACTACAATAAAACAA [CACACA_site1650] | 10.1 |
| ATATAATTACATTGATGTACACGAAATGATTAACAT [XGTACX_site5183] | 6.43 |
| AATTATGCACAAATCACACATATAAAATAAAAAGTG [CACACA_site4474] | 11.1 |
| CAGGTGCACTATATTACACACGCTTCTTTTTTTTTA [CACACA_site2069] | 11 |
| CTATTTAAAATTTGAACACACATTATTTATTTTAAA [CACACA_site3114] | 6.41 |
| ATATATTTATTTTGTGCACACAACGCAAACCTTTTA [CACACA_site3508] | 11.3 |
| TATATAACCGAGTGCACACACAAAAAAAAAGTGAAC [CACACA_site6806] | 10.8 |
| TTGTGCTTGATATCACGGACAAGCTCATATTATATA [XGTACX_site4553] | 6.03 |
| TAATTATCACATTGCACACACATTTCCTTTTACATT [CACACA_site3443] | 9.61 |
| ATGTGATAGAAGTACACACACATATGTATTTATAAT [CACACA_site5075] | 6.7 |
| ATAAATATTGGGTGCACACACATAATATATATATAT [CACACA_site2272] | 10.5 |
| TATATATATTTTTATGCACACACAAAGAAAATTTTC [CACACA_site8931] | 10.1 |
| TATTATAAAATATACACATGCAAAAACAAAATTTAC [TGCATGCA_site1051] | 7.03 |
| TATATATTTTCTTTTGCACACTGTTTTCCTTTTTTT [CACACA_site2739] | 10.2 |
| ATATATATATTTATATTTATATGTAAATATCAACGT [TGCATGCA_negctrl_site32] | 8.19 |

| Sequence | gcPBM binding intensity (ln) |
| --- | --- |
| TTTCTTCTGCATTATGCACACTATAATTCGTTAAAA [CACACA_site5568] | 10.5 |
| ATTAAATGCAGTTCGGTGCATTAAGGTTATGATGAA [GTGCAC_site9883] | 10.7 |
| AGAATAAATATGCACACATGCATATATTTTTACACT [TGCATGCA_site893] | 10.3 |
| TTATGTTCTTAATGCACACTTATAAGTATCTTATAA [CACACA_site1394] | 9.72 |
| ATTGTGCACTTATATGCACACATTTTAGTTTTTTTT [CACACA_site2028] | 11.5 |
| ACCCAATTTTTTAGTACACACATATAAATATATAAA [CACACA_site4944] | 6.86 |
| TGTATATATTTGTGCACACCAAAGTTTGATTTTATT [CACACA_site1860] | 11.4 |
| TTTATTTATTATTAAAGTACTAAATTATATTATTAT [XGTACX_site2565] | 5.95 |
| ATTAAAAAAATATAAACACACAAAAAAAAAATATAC [CACACA_site1100] | 7.06 |
| TATAATAATAATGATAGTACGTATGAGTTCAAGAAA [XGTACX_site4918] | 6.34 |
| ATTTATGTTATATATACACACACAAAAGAAAAAAAA [CACACA_site8977] | 6.89 |
| ATATATATATATATAGTGCATAAAATAAGTTTCTAA | 9.54 |
| TATTATTTAATCAAATGTACATAGAAAATGTATGTA [XGTACX_site4433] | 6.21 |
| AAAAATAGTCTTCTTGCACTTTTTAATTTATTTTAA [CACACA_negctrl_site1322] | 6.76 |
| TATATAACATATGGGACACACATGCAACTGTTATAT [CACACA_site3792] | 6.89 |
| TATACATATATAAATGCATGTTGATATTAATAGTTA [TGCATGCA_site639] | 6.53 |
| TATTATTTACTTATTGCACACATATAAAATATATTT [CACACA_site9017] | 10.2 |
| AAAATTAGATTATGCACACACACTTAAAAATAATAA [CACACA_site1975] | 10.1 |
| CCATAATATTATAGACGTACGAATATATATAAAAGA [XGTACX_site7295] | 7.24 |
| AATTGTGCATTATATTGTACACGTGTTGTATATATT [XGTACX_site975] | 10.8 |
